The text below walks through data of PubChem BioAssay AID430 (Sanford-Burnham Center for Chemical Genomics, 2006).

Screen size: about 63,000 compounds; about 1,100 (1.7%) were called active. Shown is part of a subset that was picked to be rich in actives. Potency and affinity values are given separately. Values without a mark were called inactive. Cut-off read from the data, not from the text of the source: active = cytotoxicity above about 50%; inactive = the rest.

This test is described as follows: HPDE-C7 pancreatic duct cell viability loss – fluorescence, HTS (AID 430).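 Note: cells exposed to compound for 48 hours before viability readout; 0% = vehicle and 100% = reference cytotoxic drug.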 The conditions noted are these: HPDE-C7 pancreatic duct cells viability, at 10 µM, active compounds read high.
On to `CCOCCCNC(=O)C(Cc1ccccc1)NC(=O)c1ccco1` (centres undefined), for which the cytotoxicity is -8.1%.
Take `CCn1c(CN2CCCCCC2=O)nnc1SCc1cnc(-c2ccccc2)s1`: the cytotoxicity is 4.1%.
With `CCOC(=O)c1c(C)oc2c1c(/C=N/c1ccccn1)c(O)c1ccccc12`, the cytotoxicity is 1.4%.
As for `CCOC(=O)C1C2C=CC3(CN(c4cccc(Cl)c4)C(=O)C13)O2` (centres undefined), the cytotoxicity was -0.8%.
For `Cn1nc(-c2ccc(N3CCCCC3)c(NC(=O)c3ccco3)c2)c2ccccc2c1=O`, the cytotoxicity was 64.9% (active).
Turning to `O=C(NCCC1=CCCCC1)C1CCCN(S(=O)(=O)c2cnc[nH]2)C1` (centres undefined), the cytotoxicity is -2.1%.
Take `CCOc1ccc(N=C(NC#N)SC)cc1`: the cytotoxicity is -2.8%.
Consider `COc1ccc(C(N)=O)cc1N`, for which the cytotoxicity was -18.1%.
On to `COCCCNC(=O)c1c(N)n(/N=C/c2ccccn2)c2nc3ccccc3nc12`, for which the cytotoxicity is 22%.
`COc1ccc(Cc2nnc(SCC(=O)NCC3CCCO3)o2)cc1` (centres undefined): the cytotoxicity is 0.6%.
In the case of `Cn1c(OCc2cccnc2)nc2c1c(=O)n(Cc1ccccc1)c(=O)n2C`, the cytotoxicity is 25%.
With `Cn1ccnc1Sc1nnnn1-c1ccccc1`, the cytotoxicity was -14.7%.
On to `C=CCN1C(=O)C(CC(=O)O)SC1=Nc1c(C)n(C)n(-c2ccccc2)c1=O` (centres undefined), for which the cytotoxicity was -3.1%.
Take `Nn1c(Cc2ccccc2F)nnc1SCC(=O)N1CC(=O)Nc2ccccc21`: the cytotoxicity was -3.4%.
Take `CNC(=O)C1CC(=O)N(Cc2ccc3c(c2)OCO3)C(=Nc2ccc(F)cc2)S1` (centres undefined): the cytotoxicity was 3.4%.
For `Cc1ccc(N2CCN(C(=O)c3ccccc3)CC2)c(C)c1`, the cytotoxicity was -29.9%.
In the case of `CC(=O)O[C@H]1C(=O)[C@]2(C)[C@H]([C@H](OC(=O)c3ccccc3)[C@]3(O)C[C@H](OC(=O)[C@H](O)[C@@H](NC(=O)c4ccccc4)c4ccccc4)C(C)=C1C3(C)C)[C@]1(OC(C)=O)CO[C@@H]1C[C@@H]2O` it was 72% (active); in that of `CC(=NCC1CCNCC1)C1=C(O)CC(C)(C)CC1=O`, -8.1%; in that of `Cc1nnc(NC(=O)c2ccc(-c3cccc(C(F)(F)F)c3)o2)s1`, -13.1%.
Turning to `CS(=O)(=O)c1ccc2nc(NC(=O)Cc3ccccc3)sc2c1`, the cytotoxicity is 0.9%.
For the compound `COc1ccccc1-c1cc(C(=O)Nc2cc(C)on2)no1`, the cytotoxicity is -2.8%.
Regarding `CCN(CC)c1ccc(NC(=O)c2c(OC)cccc2OC)c(C)c1`, the cytotoxicity is 0.4%.
For `N#Cc1cc(Oc2cccc3cccnc23)c(-n2nnc3ccccc32)cc1C#N`, the cytotoxicity was 63.7% (active).
Next, `CCOc1ccc(OCC)c(NC(=O)CCn2cccc2)c1`: 7.1%; `N#CC1=C(N)NC(SCC(=O)Nc2ccccc2)=C(C#N)C12CCCC2`: 1.6%; `CCOc1cc(C#N)c(NC(=O)c2ccco2)cc1OCC`: 12.6%.
As to `CCCCOC(=O)CSC1=C(C#N)C(c2ccc3c(c2)OCO3)CC(=O)N1` (centres undefined), the cytotoxicity is 28.6%.
`CCCn1c(Sc2nnnn2-c2ccccc2)n[nH]c1=O`: the cytotoxicity was -7.4%.
Next, `COc1ccc(C2CC(=O)c3cnc(NC(=O)c4cc(OC)cc(OC)c4)nc3C2)cc1` (centres undefined): -16.4%; `O=C(Cn1c(=O)[nH]c2ccsc2c1=O)N1CCN(c2ccc(F)cc2)CC1`: 9.5%.
As to `O=C(O)c1cccc(Nc2nc(N3CCOCC3)nc(N3CCOCC3)n2)c1`, the cytotoxicity was -10%.
In the case of `COc1ccc(C2NC(=O)c3n[nH]c(C)c32)c(OC)c1` (centres undefined) it was 4.3%; in that of `O=C(Cc1ccccc1)N1CCC(C(=O)N2CCN(c3ccc(F)cc3)CC2)CC1`, -6.7%; in that of `COc1ccc(C)cc1NC(=O)C1CCCN(S(=O)(=O)c2cnc[nH]2)C1` (centres undefined), 11.5%.
`CCOc1cccc2c1OC1(C)CC2NC(=O)N1c1cccc(F)c1` (centres undefined): the cytotoxicity is -12.1%.
Regarding `COc1ccc(C(=O)OC(C)CN2CCOCC2)cc1OC` (centres undefined), the cytotoxicity is -1.4%.
As for `Cc1cc(N2CCN(C(=O)c3ccco3)CC2)n2nc(C)c(-c3ccc(Cl)cc3)c2n1`, the cytotoxicity is 14.2%.
Turning to `Cc1nn(-c2ccccc2)c2c1C(c1ccco1)C(C#N)=C(N)O2` (centres undefined), the cytotoxicity was 11.5%.
With `C=CCN1C(=O)C2(c3ccccc31)C1CCCC=C1C(C#N)=C(N)C2(C#N)C#N` (centres undefined), the cytotoxicity was -22.1%.
As to `Cc1cc(=O)oc2cc(OCC(=O)N3CCc4ccccc4C3)ccc12`, the cytotoxicity was -25.1%.
For the compound `C=Cn1ccnc1P(=S)(c1ccc2c(c1)c1ccccc1n2CC)c1nccn1C=C`, the cytotoxicity was 73.4% (active).
Take `COc1cc2cc3c(N)c(C(=O)NCc4ccco4)sc3nc2cc1OC`: the cytotoxicity is 31.5%.
Turning to `O=C(c1ccccc1)c1ccc(OCC(O)CN2CCOCC2)cc1` (centres undefined), the cytotoxicity was 6.6%.
In the case of `COC(=O)c1[nH]c2c(c1C)C(=O)CC(c1ccccc1)C2` (centres undefined) it was 45.6%; in that of `CCN(CC)C(=O)CSC1=Nc2ccccc2C2=NC(Cc3c[nH]c4ccccc34)C(=O)N12` (centres undefined), -6.1%; in that of `Cc1cc(C)cc(NC(=O)c2nnn(Cc3cc(C)ccc3C)c2N)c1`, 58.9% (active).
For the compound `COc1ccc(C(CC(=O)O)NC(=O)COc2ccccc2)cc1OC` (centres undefined), the cytotoxicity was -11.8%.
In the case of `COc1ccc(NS(=O)(=O)c2cc(C)ccc2OC)cc1OC` it was 10.3%; in that of `CCOC(=O)c1[nH]c(C)c(C(=O)Nc2ccc(C)c(Cl)c2)c1C`, -20.5%; in that of `CC1Cc2ccccc2N1C(=O)c1cc2c(=O)n3ccccc3nc2n1C` (centres undefined), 13.4%.
As for `CCOCCOC(=O)C1=C(C)N(C)C(=O)NC1c1ccccc1Cl` (centres undefined), the cytotoxicity is -0.5%.
`Cc1ccc(-n2ncc(C#N)c2/N=C/N(C)C)cc1`: the cytotoxicity was 8.6%.
With `Cc1ccc(-n2c(=O)cc(N3CC(C)CC(C)C3)[nH]c2=O)cc1` (centres undefined), the cytotoxicity is -15.2%.
With `O=C(O)c1[nH]c2ccc(Cl)cc2c1CC(=O)N1CCN(C(=O)c2ccco2)CC1`, the cytotoxicity was -1%.
For `Cc1ccc(-c2csc3ncn(/N=C/N(C)C)c(=O)c23)o1`, the cytotoxicity was -6.4%.
As to `O=C(NC1CCCCC1)c1sc(=S)n2c1[nH]c(=O)c1ccccc12`, the cytotoxicity is 82.6% (active).
For the compound `COc1ccc(OC)c(NS(=O)(=O)c2ccc3c(c2)CCC(=O)N3)c1`, the cytotoxicity was 3.3%.
In the case of `CCCSc1nc2c(c(=O)[nH]c(=O)n2C)n1C`, the cytotoxicity is 2.1%.
In the case of `O=C(Oc1ccc2c(c1)OCO2)c1cc2c(s1)CCC2` it was 56.8% (active).
Consider `Cn1c(=Nc2ccc(N3CCOCC3)cc2)ccc2ccccc21`, for which the cytotoxicity is 0.9%.
Next, `OC1(Cc2ccn[nH]2)CCCCC1`: 17.9%; `CCC(=O)Nc1cc(NC(=O)CSc2ncc(-c3ccc(F)cc3)n2Cc2ccco2)ccc1C`: 3.8%; `CCOC(=O)C1CCCN(Cc2ccc(OC)cc2OC)C1` (centres undefined): 8.6%.
With `COc1ccc(-c2oc3ncn4nc(Cc5ccccc5)nc4c3c2-c2ccc(OC)cc2)cc1`, the cytotoxicity was 62.3% (active).
Take `CCOc1ccc2nc(-c3ccccc3)[nH]c2c1`: the cytotoxicity was 56.7% (active).
With `O=C(CCC1CCCC1)N1CCN(C(=O)COc2ccccc2)CC1`, the cytotoxicity is 8.2%.
Consider `O=C(c1ccc(CS(=O)(=O)Cc2ccc(Cl)cc2)o1)N1CCCC1`, for which the cytotoxicity was 7.7%.
`CCOc1ccc(NS(=O)(=O)c2ccc(NS(C)(=O)=O)cc2)cc1`: the cytotoxicity is -4.7%.
Turning to `CCOC(=O)/C=C1\SCC(=O)N1CC(=O)Nc1ccccc1OC(F)F`, the cytotoxicity was 2.3%.
On to `Cc1ccc2c(c1)c1ncnc(N3CCN(c4ccccc4)CC3)c1n2C`, for which the cytotoxicity was -1.6%.
Next, `COc1ccc(C)cc1S(=O)(=O)N(CC(=O)O)c1ccccc1`: -0.9%.
Take `CCOC(=O)c1ccccc1NC(=O)c1ccccc1SC`: the cytotoxicity is 25.3%.
On to `CCc1cc2c(N3CCN(c4nnc(CC)s4)CC3)ncnc2s1`, for which the cytotoxicity was 15.2%.
In the case of `COc1ccc(-c2ccc(SCC(=O)NCc3ccco3)nn2)cc1` it was -13.7%; in that of `CCOC(=O)C1=C(C)NC(C)=C(C(=O)OCC)C1C(=O)OCC(=O)N1CCC(C)CC1`, 0%.
Next, `CCOC(=O)c1c(NC(=O)CSc2n[nH]c(N)n2)sc(CC)c1C`: -3.3%.
Regarding `O=C(O)CN1CCN(Cc2ccc(F)cc2Cl)C1=O`, the cytotoxicity is -10.1%.
In the case of `COC(=O)c1ccc(C)c(NS(=O)(=O)c2ccc3c(c2)OCCO3)c1`, the cytotoxicity was 62.8% (active).
With `O=c1c2cccc3c2c(nn1CN1CCOCC1)-c1ccccc1-3`, the cytotoxicity is 53% (active).
Consider `COc1ccc(C2C(C#N)=C(N)Oc3cc(O)ccc32)cc1OC` (centres undefined), for which the cytotoxicity is -6.7%.
In the case of `COc1ccc(-n2nnnc2S(=O)(=O)CC(=O)N2CCCCC2)cc1` it was 76.4% (active); in that of `CC(O)C(=O)NCCOCCOCCNC(=O)C(C)O` (centres undefined), -5.5%; in that of `CCCCNc1ncnc2c1cnn2-c1ccccc1`, 65% (active).
For `Oc1ccccc1-c1cc(C(F)(F)C(F)F)[nH]n1`, the cytotoxicity is -15.5%.
As to `CCOC(=O)c1ccc(N=c2sc(C(=O)OC)cc(=O)n2Cc2ccco2)cc1`, the cytotoxicity was 116% (active).
For `O=C(Cn1cccc1)Nc1ccc(OC(F)(F)F)cc1`, the cytotoxicity was -1.8%.
As to `Cc1nnc(SC(=O)N2c3ccccc3Sc3ccccc32)s1`, the cytotoxicity was -38%.
As to `c1ccc(-n2c(Sc3cnccn3)nnc2-c2cccs2)cc1`, the cytotoxicity was -0.3%.
For the compound `Cc1cccc(OCCCN2CCCCCC2)c1`, the cytotoxicity is 19.3%.
For the compound `CCOC(=O)COC(=O)c1ccc(O)cc1`, the cytotoxicity was -3.6%.
`C=COC(=O)CSc1nc(-c2cccs2)ccc1C#N`: the cytotoxicity is 26.7%.
Take `C=CCNC(=O)CCCCC(=O)NCC=C`: the cytotoxicity was -16.1%.
As to `COc1ccc(Cl)cc1C(=O)N1CCN=C1SC`, the cytotoxicity was -11.2%.
For `COc1ccccc1S(=O)(=O)Cc1ccc(C(=O)N2CCN(c3ccccc3)CC2)o1`, the cytotoxicity is -24.2%.
Consider `COC(=O)Nc1ccc(NC(C)=O)cc1`, for which the cytotoxicity was -16%.
As to `COCc1cc(=O)[nH]c(Nc2nc3ccc(C)cc3o2)n1`, the cytotoxicity was 51.7% (active).
Regarding `CN1CCN(CCCN2c3ccccc3Sc3ccc(Cl)cc32)CC1`, the cytotoxicity was 75% (active).
On to `O=C1CCCC2=C1C(c1cccc(Br)c1)n1nc(-c3ccco3)nc1N2` (centres undefined), for which the cytotoxicity was -0.5%.
As to `COc1cccc(-c2nc(-c3ccc(NC(=O)c4cccnc4)cc3)no2)c1`, the cytotoxicity is 70.7% (active).
